Assay outcomes: PubChem, National Center for Advancing Translational Sciences (NCATS)
JMJD2E inh = qHTS Assay for Inhibitors of Human Jumonji Domain Containing 2E (JMJD2E) | Potency, µM (titrated, usually from 57.1 µM), for the others: at the highest dose activity change, negative = inhibition, hits mostly inhibitors | actives 1.6% (n = 230,000) | JMJD2E catalytic domain, FDH-coupled NADH fluorescence (FDH is formaldehyde dehydrogenase);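 also: potency is read from the fitted curve at half-maximal effect; 0% = wells with enzyme and -100% = buffer wells without enzyme; nearly all actives have a fitted effect of over 50% in size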
NPSR antagonist = qHTS Assay for Antagonists of the Neuropeptide S Receptor: cAMP Signal Transduction; Q6W5P4; Potency, µM (doses to about 38.3 µM), for the others: at the top dose activity change, negative = inhibition, most hits filed as inhibitors; actives 1% (n = 220,000); AID 1461, 2008; CHO-NPSR cells, cAMP TR-FRET, antagonist mode; also: potency is read from the fitted curve at half-maximal effect; nearly all actives have a fitted effect of over 50% in size
Target sequence (Q6W5P4 whole entry, looked up): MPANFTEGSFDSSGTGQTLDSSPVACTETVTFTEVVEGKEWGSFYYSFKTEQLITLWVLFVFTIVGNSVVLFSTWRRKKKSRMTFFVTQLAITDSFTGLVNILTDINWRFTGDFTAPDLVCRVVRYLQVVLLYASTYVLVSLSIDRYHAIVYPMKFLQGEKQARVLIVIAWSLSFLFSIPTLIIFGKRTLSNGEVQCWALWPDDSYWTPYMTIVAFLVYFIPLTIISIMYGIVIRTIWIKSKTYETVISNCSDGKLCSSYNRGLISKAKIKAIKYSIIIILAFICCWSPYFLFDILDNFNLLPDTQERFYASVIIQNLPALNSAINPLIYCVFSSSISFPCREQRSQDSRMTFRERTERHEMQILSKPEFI
PNC assembly inh = High Content Assay for Compounds that inhibit the Assembly of the Perinucleolar Compartment; activity change (PNC), negative = inhibition, % at 10 µM; PC3M PTB-GFP, PNC prevalence imaging, 16 h; hits give low values; actives 3.1% (n = 140,000);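 active = readout at or below -70, meaning at least 70% loss of cells showing the perinucleolar compartment, a nuclear body marking cancer cells; inconclusive = readout between -30 and a set limit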;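 also: plate controls were DMSO wells for no effect and camptothecin positive control wells for full effect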
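PC3M cells stably expressing PTB-GFP, 750–1000 cells/well, treated 16 h at 37 °C with compound (23 nl of library stock), in duplicate. After paraformaldehyde fixation and Hoechst stain, imaged at 20x; PNC prevalence scored by image analysis.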
Tau fluor counter = Counterscreen qHTS for Inhibitors of Tau Fibril Formation, Fluorescence Polarization; AID 1463, 2008; tau K18 P301L Alexa594 fluorescence, heparin fibrillization; actives 0.93% (n = 280,000); Potency, µM (series often up to 57.7 µM), for inactives: top-dose activity change, negative = decrease; also: potency is read from the fitted curve at half-maximal effect; nearly all actives have a fitted effect of over 55% in size
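Human K18 P301L tau (15 uM unlabeled plus 0.24 uM Alexa 594-labeled, final) in 100 mM sodium acetate pH 7 was mixed with compound and 20 uM heparin and incubated 6 hr at 37 C.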
Tau fibril FP = qHTS for Inhibitors of Tau Fibril Formation, Fluorescence Polarization | K18 P301L tau heparin fibrillization, Alexa594 FP, 6 h | actives 0.39% (n = 280,000) | Microtubule-associated protein tau (Homo sapiens), P10636 | Potency, µM (series often up to 57.7 µM), for the others: top-dose activity, negative = inhibition, usual class: inhibitors | AID 1468, 2008; also: potency is read from the fitted curve at half-maximal effect; nearly all actives have a fitted effect of over 55% in size
Target sequence (P10636 561-689 P618L limits assumed): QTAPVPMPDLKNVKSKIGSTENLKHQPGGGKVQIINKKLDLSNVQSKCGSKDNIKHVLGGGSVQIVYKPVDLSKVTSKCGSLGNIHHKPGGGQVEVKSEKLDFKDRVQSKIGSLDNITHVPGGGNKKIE
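Read-out: fluorescence polarization of Alexa 594-labeled tau (0.24 uM), 555 nm excitation, 632 nm emission. Mixtures held 15 uM unlabeled K18 P301L, compound and 20 uM heparin, pH 7 acetate buffer, incubated 6 hr at 37 C.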
Tau ThT inhib = qHTS for Inhibitors of Tau Fibril Formation, Thioflavin T Binding | Potency, µM (series often up to 57.4 µM), inactives show at the highest dose activity, negative = inhibition, most hits filed as inhibitors | actives 2.1% (n = 270,000) | recombinant tau K18 P301L, heparin-induced fibrillization, ThT fluorescence | Microtubule-associated protein tau (Homo sapiens), P10636 | AID 1460, 2008; also: potency is read from the fitted curve at half-maximal effect; nearly all actives have a fitted effect of over 55% in size
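Fibril formation assay: tau K18 P301L at 15 uM with trace Alexa 594 label, heparin inducer 20 uM, pH 7 sodium acetate buffer, 37 C for 6 hr; endpoint ThT signal.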
* = called active by the depositor; ? = inconclusive; / = not tested or not shown; [ ] = another dose, or the depositor's remark. Only some compounds are listed: those with a hit (about 5.1% of all), similar ones and a draw of the others. Unless noted, calls follow the shape of the dose curve; as a rule, active = well fitted curve in the direction sought with a large enough effect; inconclusive = small, poorly fitted or top-dose-only effect, or another doubt; inactive = no such curve, though single readings can be large; an effect the other way counts as inactive or inconclusive. Unless noted, % is scaled to controls: 0 for no effect and ±100 for the full control effect.

SMILES | JMJD2E inh | NPSR antagonist | PNC assembly inh | Tau fluor counter | Tau fibril FP | Tau ThT inhib
CC(C)CCn1c(=O)c2sccc2n2c(CCCC(=O)NC(C)C)nnc12 | / | / | / | -15% | -2% | -13%
COc1cc2c(cc1OC)-c1cc3ccc4c(c3c[n+]1CC2)OCO4 | ? | 13µM* | ? | -17% | -9% | 16µM*
CCc1ccc(-c2cc(C)no2)cc1S(=O)(=O)Nc1ccc(Cl)cc1 | / | / | / | ? | ? | 8%
CCN(CC)c1ccc(/C=C(/C#N)C(=O)NC(C)C)o1 | ? | -22% | / | -9% | 0% | ?
O=C(Nc1cccs1)Nc1ccccc1Cl | ? | -19%[46.1 µM] | -82* | ? | 2% | ?
C=CCn1c(N)c(C(=O)Nc2cccc(C)c2)c2nc3ccccc3nc21 | ? | ? | 28 | 11µM*[quencher] | ? | ?
CCOC(=O)C1=C(C)OC2(O)c3ccccc3C(=O)C12O (stereo unspecified) | ? | -9% | / | -16% | 1.4µM* | 2µM*
CCCN1C(=O)c2ccc(C(=O)Nc3nccs3)cc2C1=O | 6% | 12%[46.1 µM] | -85* | -11% | 7% | -19%
Cc1ccc(NC2Sc3ccccc3NC2=O)cc1 (stereo unspecified) | 22µM* | -8% | / | -22% | ? | 16µM*
CC12CCC(c3c(CO)nn(-c4ccccc4)c31)C2(C)C (stereo unspecified) | -3% | -4%[46.1 µM] | ? | -1% | -1% | -5%
CCOC(=O)C(=Cc1ccc(F)cc1)C(=O)OCC | -2% | ? | -19 | 4% | 2% | ?
CCOc1ccc(NC(=O)Cn2c(=O)n(Cc3nc(-c4ccccc4)no3)c(=O)c3ccccc32)cc1 | / | / | / | -1% | ? | ?
Cc1ccc(Cl)cc1Nc1nc(-c2sc(NC(=O)c3cccc(Cl)c3)nc2C)cs1 | ? | -9%[46.1 µM] | 37 | ? | 11% | ?
O=C(N/N=C\c1ccc(Sc2ccccn2)o1)c1cccc(Br)c1 | ? | -17%[46.1 µM] | 22 | ? | -15% | -8%
CCCCc1nc2ccccc2n2c(-c3ccc(OC)cc3)c3c(=O)n(C)c(=O)n(C)c3c12 | / | / | / | -20% | -8% | -18%
CN(C)c1ccc(CNC(=O)c2ccc(NC(=O)N3CCCCc4ccccc43)cc2)cc1 | / | / | / | -17% | 5% | -10%
COc1ccc(-n2nc3cc(C)c(N)c(Br)c3n2)cc1 | ? | -14%[46.1 µM] | ? | ? | ? | 14µM*
Cc1ccccc1-c1cc(C(=O)Nc2sc(C)c(C)c2C(N)=O)c2ccccc2n1 | -10% | -21%[46.1 µM] | 0 | ? | ? | 22µM*
O=C(Nc1cccc(Cl)c1)c1c(NC(=O)C(F)(F)F)sc2c1CCCC2 | / | / | / | ? | ? | 10µM*
COc1ccc(OC)c(C=Nc2ccccc2-c2nc3ccccc3[nH]2)c1 | ? | 16%[46.1 µM] | 7 | ? | 11% | ?
COc1ccc(Nc2nc(N)nc(CSc3nc(C)cc(C)n3)n2)cc1 | -2% | 12% | / | -14% | 8% | -11%
Cc1cc(N2CCN(S(=O)(=O)Cc3ccccc3)CC2)n2ncnc2n1 | 4% | -8%[46.1 µM] | -99* | -15% | 1% | -9%
O=C(c1ccco1)N1CCN(C(=O)c2ccccc2Oc2ccccc2)CC1 | 7% | 4%[46.1 µM] | -112* | 2% | 6% | 10%
COc1ccccc1NC(=O)NS(=O)(=O)c1ccc(C)cc1 | 10% | -7%[46.1 µM] | -110* | -12% | -4% | -8%
Cc1ccc(NC(=O)C2CCCN(S(=O)(=O)c3ccc(F)cc3)C2)cc1 (stereo unspecified) | / | / | / | -16% | 2% | -6%
SMILES | JMJD2E inh | NPSR antagonist | PNC assembly inh | Tau fluor counter | Tau fibril FP | Tau ThT inhib
Cc1cccc(CNC(=O)c2ccc3nc(-c4ccccc4)c(-c4ccccc4)nc3c2)c1 | / | / | / | -12% | -4% | 1%
CC(=O)Nc1nonc1-c1nc2ccccc2n1Cc1ccccc1Br | / | / | / | -20% | -6% | -7%
COc1ccc(C2C(C(=O)N3CCC(C)CC3)c3ccccc3C(=O)N2C)cc1 (stereo unspecified) | 1% | -2%[46.1 µM] | -86* | -3% | -5% | -12%
CCC(=O)N1CCc2cc(Br)cc(S(=O)(=O)N3CCCC(C(=O)Nc4ccc(C)c(F)c4)C3)c21 (stereo unspecified) | / | / | / | -14% | -3% | 2%
CCCCN1C(=O)C(O)(CC(=O)c2ccc(C(C)(C)C)cc2)c2ccccc21 (stereo unspecified) | / | / | / | -14% | -4% | -13%
O=C(CCC(=O)Nc1ccc(F)cc1)N/N=C/c1ccc(O)cc1O | 25µM* | 1% | / | -16% | 2% | ?
Cc1nnc(SC(C)C(=O)Nc2ncc(Cl)cc2Cl)n1Cc1ccccc1 (stereo unspecified) | 1% | -2%[46.1 µM] | -4 | -5% | 1% | 7%
CCn1c(C)cc(/C=C2\NC(=O)N(Cc3ccccc3)C2=O)c1C | -18% | -15%[46.1 µM] | 2 | -21% | -7% | ?
CC(C)(C)C1CCc2c(sc(NC(=O)c3noc4c3CCCC4)c2C#N)C1 (stereo unspecified) | / | / | / | -14% | -7% | ?
Cc1nn(Cc2ccc(Cl)cc2)c(C)c1NC(=O)c1ccc([N+](=O)[O-])cc1 | -1% | -2%[46.1 µM] | -84* | -10% | 13% | -5%
CC1(C)CC(=O)C(C(c2ccc(F)cc2)C2C(=O)CC(C)(C)CC2=O)C(=O)C1 | 10% | 13% | -1 | -11% | -3% | -16%
Nc1cc(C(F)(F)F)ccc1C(=O)O | ? | 3%[46.1 µM] | -3 | 0% | -8% | 0%
CCOC(=O)C1=C(CC)OC(N)=C(C#N)C1c1cccs1 (stereo unspecified) | ? | 11%[46.1 µM] | -7 | -22% | -11% | -19%
CCOC(=O)C1=C(CN2CCC(C(=O)OCC)CC2)NC(=O)NC1c1ccc(Cl)cc1 (stereo unspecified) | / | / | / | ? | -11% | -16%
O=C(Nc1cccc([N+](=O)[O-])c1)Nc1ccc2c(c1)OCCO2 | -27% | -14% | / | 14µM*[quencher] | 5% | ?
COc1ccc(NC(=O)C2CCN(C(=O)c3sc4nc[nH]c(=O)c4c3C)CC2)c(OC)c1 | / | / | / | -18% | 0% | -12%
Cc1ccc(O)c(C(=O)/C=C/c2ccc3c(c2)OCCO3)c1 | -3% | -4% | / | -9% | 20% | 16µM*
O=C(c1ccc(Cn2cc(Cl)cn2)o1)N1CCN(Cc2ccc3c(c2)OCO3)CC1 | -3% | -11%[46.1 µM] | -107* | -29% | -1% | ?
COc1cccc(Cn2c(=O)n(CCc3ccccc3)c(=O)c3c2c2cc(OC)ccc2n3C)c1 | / | / | / | -20% | -4% | -3%
Cn1c(N)c(C(=O)COC(=O)c2cc(-c3ccccc3)nc3ccccc23)c(=O)n(Cc2ccccc2)c1=O | ? | -8% | 60 | ? | 14µM* | -1%
